The results in this text go back to PubChem BioAssay.

A short description of assay [1]: resazurin metabolic signal in HepG2 cells – cell-based, resazurin fluorescence, 24 h, PK04 Diversity Set, profiling panel (AID 1172). Note: test concentration not given here. Conditions: HepG2 viability, higher = more signal.
A short description of assay [2]: budding yeast growth changes without added modifier – OD600, strain BY4716, 24 h, basal condition, primary screen (AID 1173). The following applies: S. cerevisiae BY4716 growth, OD600, 24 h; higher = more signal, called active from +8 up or from −8 down.
Assay [3] is described as follows: viability profiling in MM1S myeloma cells – cell-based, resazurin fluorescence, basal, 24 h, PK04 Diversity Set, profiling panel (AID 1174).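 Note: MM1S multiple myeloma cell line; test concentration not given here.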 Conditions: higher = more signal, called active from +8 up or from −8 down. In general terms: Alamar Blue is a resazurin reagent that responds to reducing activity.
The target of assay [4] is Dihydroorotate dehydrogenase (quinone), mitochondrial (Plasmodium falciparum (isolate 3D7)) (UniProt Q08210). Briefly: inhibition of P. falciparum DHODH – biochemical, C-terminal His tag, absorbance 600 nm, primary screen (AID 1175).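 Note: recombinant parasite enzyme with a five histidine tag at its C terminus; test concentration not given here.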 The following applies: PfDHODH enzyme, DCIP absorbance 600 nm; higher = more signal, called active from +8 up or from −8 down.
Assay [5] in a line: inhibition of PAO1 biofilm formation – strain PAO1, LB-PBS medium, absorbance 600 nm, primary screen (AID 1176). Note: test concentration not given here. Conditions: P. aeruginosa PAO1 growth/biofilm, A600, 12 h; higher = more signal.
Assay [6] is described as follows: growth modulation of vineyard yeast isolate – strain RM11-1a, OD600, basal, 24 h, primary screen (AID 1177).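 Note: cultures grown under basal conditions with no added stressor; test concentration not given here.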 Conditions: S. cerevisiae RM11-1a growth, OD600, 24 h; higher = more signal, called active from +8 up or from −8 down.
Assay [7] is described as follows: growth of efflux-deficient E. coli DRC39 – strain DRC39, OD650, 24 h, E. coli filamentation inducers, primary screen (AID 1178).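 Note: growth measured as culture turbidity by optical density at 650 nm; test concentration not given here.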 Conditions: E. coli DRC39 acrAB, higher = more signal, called active from +8 up or from −8 down.
Assay [8] is described as follows: growth of efflux-deficient E. coli DRC39 – strain DRC39, OD650, 48 h, E. coli filamentation inducers, primary screen (AID 1179).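 Note: screen aims at cell division blockers that make cells filament.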 The following applies: E. coli DRC39 delta-acrAB growth, higher = more signal, called active from +8 up or from −8 down.
The nature of assay [9]: viability profiling in RPMI8226 myeloma cells – cell-based, resazurin fluorescence, basal, 24 h, PK04 Diversity Set, profiling panel (AID 1180).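 Note: RPMI8826 multiple myeloma cell line at 5000 cells per well; test concentration not given here.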 The following applies: higher = more signal.
For assay [10], the target named is E3 ubiquitin-protein ligase XIAP (Homo sapiens) (UniProt P98170). The assay can be described thus: small molecules binding XIAP protein – biophysical, small-molecule microarray, fluorescence 635 nm, primary screen (AID 1181).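 Note: score merges 667 nm emission and signal to noise over triplicate slides.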 Conditions: higher = more signal.

Activity calls are given as the source filed them. Unless noted, the rule behind the calls is not given here.

Sequence of Dihydroorotate dehydrogenase (quinone), mitochondrial (Plasmodium falciparum (isolate 3D7)) (Q08210 whole entry, looked up): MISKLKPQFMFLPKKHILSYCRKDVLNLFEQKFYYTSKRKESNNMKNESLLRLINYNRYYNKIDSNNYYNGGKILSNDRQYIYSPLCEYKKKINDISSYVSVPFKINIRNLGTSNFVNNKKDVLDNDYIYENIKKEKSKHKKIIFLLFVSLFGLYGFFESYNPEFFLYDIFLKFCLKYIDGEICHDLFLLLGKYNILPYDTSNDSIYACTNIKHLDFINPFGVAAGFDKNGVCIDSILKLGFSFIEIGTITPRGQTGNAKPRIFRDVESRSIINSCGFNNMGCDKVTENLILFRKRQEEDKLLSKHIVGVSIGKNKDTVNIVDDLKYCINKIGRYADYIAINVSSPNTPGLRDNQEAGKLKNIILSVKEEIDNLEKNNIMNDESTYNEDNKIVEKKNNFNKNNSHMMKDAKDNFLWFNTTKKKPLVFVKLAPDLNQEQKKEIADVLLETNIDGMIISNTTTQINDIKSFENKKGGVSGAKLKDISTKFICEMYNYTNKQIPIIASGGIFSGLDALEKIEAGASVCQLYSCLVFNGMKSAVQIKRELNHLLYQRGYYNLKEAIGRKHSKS
Sequence of E3 ubiquitin-protein ligase XIAP (Homo sapiens) (P98170 whole entry, looked up): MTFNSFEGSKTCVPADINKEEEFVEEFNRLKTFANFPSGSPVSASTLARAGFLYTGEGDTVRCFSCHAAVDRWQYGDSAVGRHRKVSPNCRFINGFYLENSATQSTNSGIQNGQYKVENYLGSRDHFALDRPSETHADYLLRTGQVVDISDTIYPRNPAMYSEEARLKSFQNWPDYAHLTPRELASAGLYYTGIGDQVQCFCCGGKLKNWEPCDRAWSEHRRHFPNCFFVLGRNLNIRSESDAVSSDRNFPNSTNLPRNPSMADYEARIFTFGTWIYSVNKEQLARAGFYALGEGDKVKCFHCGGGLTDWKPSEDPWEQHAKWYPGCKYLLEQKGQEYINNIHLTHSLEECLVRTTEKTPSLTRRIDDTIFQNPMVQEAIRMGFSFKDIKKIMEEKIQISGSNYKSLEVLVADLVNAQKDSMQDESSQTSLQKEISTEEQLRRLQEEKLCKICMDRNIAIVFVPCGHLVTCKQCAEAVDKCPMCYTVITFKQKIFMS

For `C/C=C/CN(C(=O)C#Cc1ccccc1)[C@H](CO[Si](C)(C)C(C)(C)C)c1ccccc1`, the z-score in assay [1] was 0.704; in assay [2], -0.161 (inactive); in assay [3] it was 1.79 (inactive); in assay [5] it was -0.966 (inactive); in assay [6], -0.36 (inactive); in [7] it was 2 (inactive). Moreover, the z-score in [8] is 0.846 (inactive); in [9], 3.51. Besides, the results for the composite z-score in assay [4] and in assay [10] were -3.11 (inactive) and -0.193, respectively.

Consider `COc1ccc(CC[C@H](O)c2cccc(OCC(=O)OC(C)(C)C)c2)cc1`, for which the z-score in assay [1] was 0.657; in assay [2], -4.45 (inactive); in assay [3], -0.25 (inactive); in assay [5], 0.475 (inactive); in assay [6] it was 0.69 (inactive); in [7], 0.791 (inactive). Moreover, the z-score in assay [8] was 0.573 (inactive); in assay [9] it was -0.204. In addition, the composite z-score in assay [4] was -1.82 (inactive); in assay [10], -0.121.

Take `CCCC[C@@H]1C[C@H]1[C@@H](NC(=O)Cc1ccccc1)c1ccc(Cl)cc1`: the z-score in assay [1] is 1.95; in [2] it was 0.0658 (inactive); in assay [3], 0.625 (inactive); in [5] it was 0.33 (inactive); in assay [6], 0.335 (inactive); in assay [7] it was -0.704 (inactive). Also, the z-score in assay [8] is -0.162 (inactive); in assay [9], -4.68. Besides, the composite z-score was -1.36 (inactive) in assay [4] and -0.0103 in [10].

With `CCOC(=O)C[C@H]1[C@H](OC(=O)Cc2ccc3c(c2)OCO3)[C@@H](NC(=O)c2ccccc2)c2cc(OCCCO)ccc2N1C(=O)Cc1ccc(OC)cc1`, the z-score in assay [1] was -0.0111; in [2], -0.644 (inactive); in [3], -0.234 (inactive); in assay [5] it was 0.407 (inactive); in assay [6] it was -1.86 (inactive); in assay [7], 1.68 (inactive). The values for the z-score in assay [8] and in assay [9] were 2.05 (inactive) and 0.636, respectively. Besides, the figures for the composite z-score in [4] and in assay [10] were -1.37 (inactive) and -0.162, respectively.

As for `Cc1ccc(F)cc1S(=O)(=O)N[C@@H]1CCN(Cc2ccc3c(c2)OCO3)C1`, the z-score in assay [1] is -0.622; in assay [2], -4.86 (inactive); in [3], -0.584 (inactive); in [5] it was -0.177 (inactive); in assay [6], 0.34 (inactive); in assay [7], -0.572 (inactive). For the same molecule, the z-score in assay [8] is -2.33 (inactive); in [9], 0.224. Further, the composite z-score is 0.171 (inactive) in assay [4] and 0.13 in assay [10].

With `COc1ccc(CCNC(=O)[C@@]2(C)c3ccccc3C(=O)N(Cc3cc(C(F)(F)F)cc(C(F)(F)F)c3)[C@H]2c2ccc(CO)cc2)cc1`, the z-score in [1] is 0.0945; in assay [2] it was 0.256 (inactive); in [3], 0.084 (inactive); in assay [5] it was 0.773 (inactive); in [6] it was -0.147 (inactive); in assay [7], 0.482 (inactive). Further, the z-score in assay [8] is 0.282 (inactive); in assay [9], 0.639. Besides, the composite z-score in assay [4] is -0.533 (inactive); in assay [10], 0.0512.

With `COc1ccc(C#Cc2ccc3c(c2)[C@]2(C(=O)N3)[C@H](c3ccc(OCCO)cc3)N3[C@H](c4ccccc4)[C@H](c4ccccc4)OC(=O)[C@H]3[C@@H]2C(=O)O)cc1`, the z-score was 1.24 in assay [1]; 1.85 (inactive) in assay [2]; -0.103 (inactive) in assay [3]; 2.25 (inactive) in assay [5]; 1.73 (inactive) in assay [6]; 1.22 (inactive) in [7]. Besides, the z-score in [8] is 0.0805 (inactive); in assay [9], 0.149. For the same molecule, the composite z-score is -12.9 (active) in assay [4] and 0.158 in assay [10].

Turning to `CCCCC(O)C1C=CC2C(=O)NC(=O)C2N1Nc1ccccn1` (stereo not given), the z-score in assay [1] was -1.32; in [2], 0.932 (inactive); in [3], -1.09 (inactive); in [5] it was 0.695 (inactive); in [6], 0.369 (inactive); in assay [7] it was -0.576 (inactive). For the same molecule, the z-score was -0.529 (inactive) in [8] and -1.07 in assay [9]. In addition, the composite z-score in assay [4] is 0.487 (inactive); in assay [10] it was 0.117.

Regarding `CCCCC(=C=CC[C@@H](O)c1ccc(OCCO)cc1)C[C@@H](O)c1ccccn1`, the z-score is -0.517 in [1]; -1.12 (inactive) in [2]; -0.769 (inactive) in [3]; 0.932 (inactive) in [5]; 0.43 (inactive) in assay [6]; 0.753 (inactive) in assay [7]. Besides, the z-score in assay [8] is 0.239 (inactive); in [9], -0.541. For the same molecule, the composite z-score in assay [4] was -8.71 (active); in assay [10] it was 0.133.

As to `C=CCC(OC(C)=O)[C@@H]1[C@@H](N(Cc2ccc(-c3ccccc3)cc2)C(=O)c2cccc3ccccc23)c2cc(OCCCO)ccc2N1C(=O)c1ccc2ccccc2c1` (stereo not given in full), the z-score was -0.784 in assay [1]; -0.185 (inactive) in assay [2]; -0.967 (inactive) in assay [3]; 0.48 (inactive) in [5]; -0.865 (inactive) in [6]; 0.144 (inactive) in assay [7]. Besides, the values for the z-score in [8] and in assay [9] were -0.455 (inactive) and -1.3, respectively. Also, the composite z-score is -0.318 (inactive) in assay [4] and -0.0017 in assay [10].

On to `C=C(/C(=C/C[C@H](OC(=O)c1ccncc1)c1ccccc1OCCO)c1cc(C(=O)OC)ccc1OC)C(C)C`, for which the z-score in assay [1] is 0.456; in assay [2], 0.0223 (inactive); in assay [3], -0.493 (inactive); in [5] it was 0.297 (inactive); in assay [6], 0.0488 (inactive); in assay [7] it was -0.822 (inactive). The results for the z-score in [8] and in assay [9] were -0.869 (inactive) and 0.956, respectively. Also, the composite z-score is -4.24 (inactive) in assay [4] and -0.0478 in [10].
